Five molecules from PubChem BioAssay can be followed below.

The subject of assay [1] is PRMT1 (protein arginine N-methyltransferase 1). Description: PRMT1 binders on small-molecule microarrays, primary screen, biochemical, small-molecule microarray, 635 nm fluorescence (AID 1088).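 Further: binding of Prmt1 protein to compounds spotted on small-molecule microarray slides.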 Conditions: small-molecule microarray binding, higher = more signal.
Assay [2] in a line: yeast growth modulation, basal conditions, primary screen, YJM789 clinical isolate, OD600, 24 h (AID 1089).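 Further: growth of clinical yeast isolate S. cerevisiae YJM 789 seeded 1000 cells per well; test concentration not given here.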 Conditions: S. cerevisiae YJM789 growth, higher = more signal, called active from +8 up or from −8 down.
The nature of assay [3]: fission yeast growth modulation, primary screen, strain 972, OD600, 24 h, no modulator (AID 1090).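 Further: basal condition with compound alone and no growth modifier present; test concentration not given here.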 Conditions: S. pombe 972 growth, higher = more signal, called active from +8 up or from −8 down.
A short description of assay [4]: S. cerevisiae growth modulation with rapamycin, primary screen, strain BY4716, OD600, 96 h (AID 1091). Further: test concentration not given here. The note with it: higher = more signal, called active from +8 up or from −8 down.
The target in assay [5] is Torsin-1A-interacting protein 2 (Homo sapiens) (UniProt Q8NFQ8). Briefly: LULL1 binders on small-molecule microarray, primary screen, cell lysate, human LULL1 lysate, 635/667 nm fluorescence (AID 1092).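 Further: probe is lysate of COS7 cells overexpressing human LULL1; score merges per-feature 667 nm fluorescence with signal-to-noise.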 The note with it: hLULL1 lysate binding, 635 nm fluorescence, higher = more signal.
Torsin-1A-interacting protein 2 (Homo sapiens), sequence (Q8NFQ8 whole entry, looked up): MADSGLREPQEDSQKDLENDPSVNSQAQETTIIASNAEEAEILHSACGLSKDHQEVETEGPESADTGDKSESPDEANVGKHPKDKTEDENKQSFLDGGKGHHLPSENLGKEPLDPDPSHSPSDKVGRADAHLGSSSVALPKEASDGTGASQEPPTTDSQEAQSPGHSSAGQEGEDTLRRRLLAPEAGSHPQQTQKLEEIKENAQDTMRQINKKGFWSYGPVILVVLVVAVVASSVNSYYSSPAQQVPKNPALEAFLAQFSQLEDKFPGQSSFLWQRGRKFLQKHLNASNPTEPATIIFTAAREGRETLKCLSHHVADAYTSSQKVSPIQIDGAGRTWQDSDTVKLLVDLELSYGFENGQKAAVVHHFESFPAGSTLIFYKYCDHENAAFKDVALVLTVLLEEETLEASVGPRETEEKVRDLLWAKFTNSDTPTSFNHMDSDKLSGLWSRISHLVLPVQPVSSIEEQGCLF
Assay [6] can be described thus: E. coli growth modulation, two-sided OD650, primary screen, E. coli filamentation project, strain DRC41, 24 h (AID 1093).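 Further: MC1000 strain lacking acrAB efflux and sulA so SOS filamentation is blocked; test concentration not given here.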 The note with it: OD650, 24 h, higher = more signal, called active from +8 up or from −8 down.
Assay [7] can be described thus: small-molecule microarray binders of probe aLefty2, primary screen, biochemical, biotinylated probe, 635/667 nm fluorescence (AID 1094).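 Further: score merges spot fluorescence near 667 nm with spot signal-to-noise ratio.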 Conditions: higher = more signal.
The test system of assay [8] is Noggin (protein binding on small-molecule microarray). Briefly: Noggin binders on small-molecule microarray, primary screen, biochemical, 635/667 nm fluorescence (AID 1095).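 Further: score merges 667 nm feature fluorescence with signal to noise over triplicate slides.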 The note with it: 635 nm fluorescence, higher = more signal.
The target of assay [9] is Neurogenic locus notch homolog protein 3 (Homo sapiens) (UniProt Q9UM47). Description: NOTCH3 binders on small-molecule microarray, primary screen, biochemical, 635/667 nm fluorescence (AID 1096). The note with it: NOTCH3 binding, 635 nm fluorescence, higher = more signal.
Neurogenic locus notch homolog protein 3 (Homo sapiens), sequence (Q9UM47 whole entry, looked up): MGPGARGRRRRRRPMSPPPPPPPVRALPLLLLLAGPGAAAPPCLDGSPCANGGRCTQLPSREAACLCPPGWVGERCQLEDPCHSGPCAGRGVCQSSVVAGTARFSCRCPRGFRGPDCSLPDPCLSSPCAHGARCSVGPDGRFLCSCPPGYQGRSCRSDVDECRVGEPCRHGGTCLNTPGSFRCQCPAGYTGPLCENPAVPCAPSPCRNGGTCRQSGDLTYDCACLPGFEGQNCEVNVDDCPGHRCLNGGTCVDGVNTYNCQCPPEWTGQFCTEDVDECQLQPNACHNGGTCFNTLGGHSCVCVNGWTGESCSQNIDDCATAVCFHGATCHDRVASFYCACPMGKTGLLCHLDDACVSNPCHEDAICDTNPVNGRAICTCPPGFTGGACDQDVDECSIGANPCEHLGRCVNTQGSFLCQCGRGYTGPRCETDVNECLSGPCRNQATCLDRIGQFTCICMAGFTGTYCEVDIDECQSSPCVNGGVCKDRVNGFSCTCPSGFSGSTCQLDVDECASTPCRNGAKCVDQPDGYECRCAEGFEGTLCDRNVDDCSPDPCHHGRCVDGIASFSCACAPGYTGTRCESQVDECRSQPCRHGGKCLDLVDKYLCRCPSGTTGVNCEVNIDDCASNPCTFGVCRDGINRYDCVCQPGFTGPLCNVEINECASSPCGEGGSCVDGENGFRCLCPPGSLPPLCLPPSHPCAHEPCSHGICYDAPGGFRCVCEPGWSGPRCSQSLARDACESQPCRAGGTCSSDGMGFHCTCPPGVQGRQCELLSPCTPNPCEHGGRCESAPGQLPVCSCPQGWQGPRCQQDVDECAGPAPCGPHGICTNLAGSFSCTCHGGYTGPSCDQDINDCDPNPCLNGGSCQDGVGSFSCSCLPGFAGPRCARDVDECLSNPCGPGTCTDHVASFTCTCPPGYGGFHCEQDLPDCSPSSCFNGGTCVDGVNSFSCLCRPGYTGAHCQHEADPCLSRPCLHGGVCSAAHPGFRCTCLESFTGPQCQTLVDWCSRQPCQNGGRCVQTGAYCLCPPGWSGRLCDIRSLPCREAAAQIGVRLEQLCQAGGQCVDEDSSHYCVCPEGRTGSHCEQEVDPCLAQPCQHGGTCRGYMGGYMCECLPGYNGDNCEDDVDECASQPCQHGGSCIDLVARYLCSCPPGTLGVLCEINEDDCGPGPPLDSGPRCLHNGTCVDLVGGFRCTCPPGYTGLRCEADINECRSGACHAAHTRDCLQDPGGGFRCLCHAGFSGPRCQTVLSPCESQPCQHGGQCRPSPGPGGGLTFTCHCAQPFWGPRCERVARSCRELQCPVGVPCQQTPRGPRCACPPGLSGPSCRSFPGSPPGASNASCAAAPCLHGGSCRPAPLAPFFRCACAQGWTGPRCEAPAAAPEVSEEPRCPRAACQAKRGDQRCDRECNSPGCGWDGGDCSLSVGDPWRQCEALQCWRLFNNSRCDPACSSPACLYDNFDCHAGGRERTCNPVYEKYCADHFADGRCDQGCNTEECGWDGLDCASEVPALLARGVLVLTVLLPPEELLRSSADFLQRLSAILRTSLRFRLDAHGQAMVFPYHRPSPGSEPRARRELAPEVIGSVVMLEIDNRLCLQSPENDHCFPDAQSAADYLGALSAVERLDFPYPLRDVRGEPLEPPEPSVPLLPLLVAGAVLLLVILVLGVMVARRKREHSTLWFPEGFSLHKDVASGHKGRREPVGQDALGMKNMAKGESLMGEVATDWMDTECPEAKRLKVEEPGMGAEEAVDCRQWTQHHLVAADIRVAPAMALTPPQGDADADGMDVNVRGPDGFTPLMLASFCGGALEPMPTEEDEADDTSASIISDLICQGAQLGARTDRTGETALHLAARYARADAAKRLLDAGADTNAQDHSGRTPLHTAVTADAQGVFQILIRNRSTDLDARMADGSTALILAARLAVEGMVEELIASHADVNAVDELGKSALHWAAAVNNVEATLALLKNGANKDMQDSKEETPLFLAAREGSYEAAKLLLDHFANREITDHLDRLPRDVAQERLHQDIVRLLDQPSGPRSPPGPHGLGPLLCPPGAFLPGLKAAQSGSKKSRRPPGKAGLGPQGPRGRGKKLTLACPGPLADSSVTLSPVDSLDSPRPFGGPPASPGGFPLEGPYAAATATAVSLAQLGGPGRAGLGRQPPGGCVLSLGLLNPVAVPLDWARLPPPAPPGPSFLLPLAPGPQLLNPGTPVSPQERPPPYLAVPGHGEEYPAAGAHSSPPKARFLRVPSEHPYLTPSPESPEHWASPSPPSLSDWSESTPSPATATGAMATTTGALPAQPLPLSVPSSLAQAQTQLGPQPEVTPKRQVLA
Assay [10] in a line: small-molecule microarray binders of probe aEGFR, primary screen, biochemical, biotinylated probe, 635/667 nm fluorescence (AID 1097).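 Further: probe is a biotinylated anti-EGFR antibody binding compounds printed on slides; score combines fluorescence near 667 nm and signal to noise of each spot.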 Conditions: higher = more signal.
Assay [11] relates to Plasmodium falciparum Sir2 (PF13_0152, Sir2A). Briefly: pfSir2 binders on small-molecule microarrays, primary screen, biochemical, small-molecule microarray, 635 nm fluorescence (AID 1098).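 Further: score merges spot fluorescence intensity with its signal-to-noise ratio.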 Conditions: small-molecule microarray binding, fluorescence 635 nm; higher = more signal.
A short description of assay [12]: small-molecule microarray binders of probe aDKK1, primary screen, biochemical, biotinylated probe, 635/667 nm fluorescence (AID 1099).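 Further: score merges 667nm spot fluorescence with signal to noise across triplicate slides; reference of the scale not given here.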 Conditions: higher = more signal.
Assay [13] can be described thus: small-molecule microarray binders of probe aCHRDL2, primary screen, biochemical, biotinylated probe, 635/667 nm fluorescence (AID 1100). The note with it: higher = more signal.
Assay [14] can be described thus: splicing luciferase reporter signal modulators, primary screen, spliceosome inhibition project, cell-based, HEK293, splice +/- reporter (AID 1101).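 Further: HEK293 cells carrying a splicing-competent luciferase reporter gene; test concentration not given here.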 Conditions: luminescence, 24 h, higher = more signal, called active from +8 up or from −8 down. For orientation: A reporter such as luciferase makes a cellular process visible.
Assay [15] deals with Fibroblast growth factor 10 (Homo sapiens) (UniProt O15520). Description: FGF10 binders on small-molecule microarrays, primary screen, biochemical, small-molecule microarray, 635 nm fluorescence (AID 1102). The note with it: FGF10 binding, fluorescence 635 nm, higher = more signal.
Fibroblast growth factor 10 (Homo sapiens), sequence (O15520 whole entry, looked up): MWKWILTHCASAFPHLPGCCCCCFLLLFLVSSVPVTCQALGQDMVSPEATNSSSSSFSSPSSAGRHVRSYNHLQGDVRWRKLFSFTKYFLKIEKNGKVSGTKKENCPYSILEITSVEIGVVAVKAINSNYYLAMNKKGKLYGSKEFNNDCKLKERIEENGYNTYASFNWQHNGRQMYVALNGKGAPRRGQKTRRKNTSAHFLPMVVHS
In assay [16] the test system is glycogen synthase kinase-3 (GSK3A per assay name; protocol says GSK3B). Description: GSK3 binders on small-molecule microarrays, primary screen, biochemical, small-molecule microarray, 635 nm fluorescence, GSK3A (AID 1103). Further: the record names both GSK3A and GSK3B. The note with it: small-molecule microarray binding, fluorescence 635 nm; higher = more signal.
Assay [17] has as its target Epidermal growth factor receptor (Homo sapiens) (UniProt P00533). Description: EGFR binders on small-molecule microarrays, primary screen, biochemical, small-molecule microarray, 635 nm fluorescence (AID 1104).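 Further: score merges 667 nm emission intensity with spot signal to noise over triplicate slides.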 Conditions: EGFR binding, higher = more signal.
In assay [18] the target is Follistatin-related protein 3 (Homo sapiens) (UniProt O95633). Description: FSTL3 binders on small-molecule microarrays, primary screen, biochemical, small-molecule microarray, 635 nm fluorescence (AID 1105).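 Further: score merges emission near 667 nm and signal to noise per printed spot across three slides.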 Conditions: FSTL3 binding, higher = more signal.
Follistatin-related protein 3 (Homo sapiens), sequence (O95633 whole entry, looked up): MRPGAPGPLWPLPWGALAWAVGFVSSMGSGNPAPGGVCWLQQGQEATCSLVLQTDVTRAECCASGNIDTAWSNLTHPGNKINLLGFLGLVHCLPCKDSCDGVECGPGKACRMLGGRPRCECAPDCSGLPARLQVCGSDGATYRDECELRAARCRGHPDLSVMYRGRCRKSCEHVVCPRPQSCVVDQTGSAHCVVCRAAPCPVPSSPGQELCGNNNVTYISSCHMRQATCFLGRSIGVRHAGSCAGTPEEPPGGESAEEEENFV
Assay [19] deals with Dickkopf-related protein 1 (Homo sapiens) (UniProt O94907). Briefly: DKK1 binders on small-molecule microarrays, primary screen, biochemical, small-molecule microarray, 635 nm fluorescence scan (AID 1106).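 Further: score merges emission near 667 nm with signal to noise over three replicate slides.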 Conditions: DKK1 binding, higher = more signal.
Dickkopf-related protein 1 (Homo sapiens), sequence (O94907 whole entry, looked up): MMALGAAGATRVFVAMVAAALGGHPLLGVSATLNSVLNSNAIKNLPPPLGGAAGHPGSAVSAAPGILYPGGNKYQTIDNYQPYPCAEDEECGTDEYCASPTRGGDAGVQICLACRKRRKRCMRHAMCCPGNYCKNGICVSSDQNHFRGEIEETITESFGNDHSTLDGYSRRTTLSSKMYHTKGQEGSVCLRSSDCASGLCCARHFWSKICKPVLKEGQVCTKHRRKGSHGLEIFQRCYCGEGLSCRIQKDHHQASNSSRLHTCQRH
In assay [20] the test system is Inhibin beta A chain (activin A). Briefly: INHBA (activin A) binders on microarrays, primary screen, biochemical, small-molecule microarray, 635 nm fluorescence scan (AID 1107).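 Further: mouse activin A protein probed at 4.33 µg/mL on printed slides; score merges bound-protein fluorescence near 667 nm with spot signal-to-noise.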 Conditions: small-molecule microarray binding, higher = more signal.

Structures are written as SMILES. The source made the active and inactive calls.

Epidermal growth factor receptor (Homo sapiens), sequence (P00533 whole entry, looked up): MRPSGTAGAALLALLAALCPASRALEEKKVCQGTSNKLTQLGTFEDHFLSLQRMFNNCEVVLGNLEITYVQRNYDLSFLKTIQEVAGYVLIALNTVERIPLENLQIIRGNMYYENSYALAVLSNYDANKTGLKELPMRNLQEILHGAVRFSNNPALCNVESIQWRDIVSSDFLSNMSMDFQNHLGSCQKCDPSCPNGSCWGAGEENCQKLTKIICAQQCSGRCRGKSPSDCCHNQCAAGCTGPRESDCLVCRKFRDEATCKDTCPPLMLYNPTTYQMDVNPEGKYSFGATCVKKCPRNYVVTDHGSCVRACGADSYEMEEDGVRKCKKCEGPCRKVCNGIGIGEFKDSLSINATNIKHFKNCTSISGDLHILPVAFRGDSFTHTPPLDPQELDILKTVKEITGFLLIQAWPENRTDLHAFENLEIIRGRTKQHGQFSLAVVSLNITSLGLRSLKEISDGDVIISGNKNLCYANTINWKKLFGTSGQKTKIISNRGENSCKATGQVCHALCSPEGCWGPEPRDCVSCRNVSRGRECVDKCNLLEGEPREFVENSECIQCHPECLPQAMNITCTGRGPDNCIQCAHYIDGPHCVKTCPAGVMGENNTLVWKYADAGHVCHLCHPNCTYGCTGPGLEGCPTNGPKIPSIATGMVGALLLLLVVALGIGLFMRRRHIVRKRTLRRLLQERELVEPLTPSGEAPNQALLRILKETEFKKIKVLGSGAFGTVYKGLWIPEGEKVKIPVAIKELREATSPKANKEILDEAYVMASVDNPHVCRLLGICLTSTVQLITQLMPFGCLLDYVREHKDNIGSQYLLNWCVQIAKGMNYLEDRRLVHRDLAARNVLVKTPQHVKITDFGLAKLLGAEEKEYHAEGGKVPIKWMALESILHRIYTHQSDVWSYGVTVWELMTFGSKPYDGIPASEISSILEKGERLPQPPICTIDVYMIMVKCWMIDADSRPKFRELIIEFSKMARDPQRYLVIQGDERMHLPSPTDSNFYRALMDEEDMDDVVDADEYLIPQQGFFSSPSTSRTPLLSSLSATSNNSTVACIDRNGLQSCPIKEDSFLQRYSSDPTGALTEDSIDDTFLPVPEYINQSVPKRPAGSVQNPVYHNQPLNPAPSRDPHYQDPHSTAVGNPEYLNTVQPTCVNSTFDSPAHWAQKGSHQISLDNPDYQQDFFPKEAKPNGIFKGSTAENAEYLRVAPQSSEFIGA

With `COC(=O)[C@H](C)NC(=O)CCC1CC(OC(=O)NCc2cccc3ccccc23)CC2(CCCC(COC(=O)NCC3CCCCC3)O2)O1` (stereo not given in full), the composite z-score in assay [1] was 1.55; in assay [5], 3.37; in assay [7], -0.114; in [8], 0.918; in assay [9], 1.06; in assay [10], 0.0278. Besides, the composite z-score in assay [11] is 0.534; in assay [12] it was -0.0762; in assay [13], -0.86; in [15] it was 1.47; in assay [16] it was 1.36; in [17], 1.15. Further, the composite z-score was 1.08 in [18], 0.528 in assay [19] and -0.564 in assay [20]. In addition, the z-score in assay [2] was -0.0166 (inactive); in assay [3], 0.633 (inactive); in assay [4] it was -0.825 (inactive); in assay [6], -0.639 (inactive); in [14], -0.397 (inactive).

In the case of `COc1ccc([Si](C)(C)[C@@H]2[C@@H](CCO)O[C@]3(C(=O)N(Cc4ccc(NC(C)=O)cc4)c4ccccc43)[C@H]2C)cc1`, the composite z-score was determined as 1.55 in assay [1]; 2.7 in assay [5]; 0.0325 in [7]; 1.48 in assay [8]; 0.949 in assay [9]; 0.492 in assay [10]. Also, the composite z-score in assay [11] is 1.23; in [12], -0.173; in [13], 0.0018; in [15], 0.779; in assay [16], 1.28; in assay [17], 1.28. Besides, the values for the composite z-score in assay [18], in assay [19] and in [20] were 0.951, -0.0026 and 0.387, respectively. Moreover, the z-score in assay [2] was 2.99 (inactive); in [3] it was 0.282 (inactive); in [4], 34.6 (active); in assay [6] it was 1.44 (inactive); in assay [14] it was -2.27 (inactive).

As to `CC(CCC(=O)OC[C@H]1O[C@H](C#Cc2ccccc2)C=C[C@@H]1Oc1ccc(C)cc1)=NO[C@@H](C)c1cn([C@H](CO)Cc2ccccc2)nn1`, the composite z-score in [1] is 0.668; in assay [5], 0.373; in assay [7] it was -0.145; in [8] it was 0.237; in assay [9], 0.281; in assay [10], -0.0461. In addition, the composite z-score in assay [11] is 0.737; in assay [12], -0.406; in assay [13], -0.52; in assay [15], 0.304; in assay [16], -0.28; in assay [17] it was 0.313. The figures for the composite z-score in assay [18], in [19] and in assay [20] were 0.28, 0.256 and -0.146, respectively. The z-score in [2] is 0.846 (inactive); in assay [3] it was 0.21 (inactive); in [4] it was 12.2 (active); in [6] it was -0.434 (inactive); in assay [14], -1.62 (inactive).

`CCc1cccc(NC(=O)O[C@H]2[C@H](OC(=O)Nc3ccc4c(c3)OCO4)[C@@H](OC(=O)Nc3ccc4c(c3)OCO4)[C@@H](OC)O[C@@H]2CO)c1`: the composite z-score was 1.54 in assay [1]; 3.59 in [5]; 0.166 in [7]; 1.22 in assay [8]; 1.08 in assay [9]; -0.0488 in assay [10]. Also, the composite z-score was 0.402 in [11]; -0.144 in [12]; -0.0627 in assay [13]; 1.38 in [15]; 1.35 in assay [16]; 0.446 in assay [17]. In addition, the composite z-score in assay [18] was 1.32; in assay [19], 0.583; in assay [20] it was 0.863. Also, the z-score in assay [2] is 1.41 (inactive); in assay [3], 1.5 (inactive); in assay [4], -2.13 (inactive); in assay [6], 1.47 (inactive); in [14], -0.637 (inactive).

Take `CC(C)NC(=O)[C@@]1(c2ccc([N+](=O)[O-])cc2)CC(=O)N(CC23CC4CC(CC(C4)C2)C3)[C@@H]1c1ccc(CO)cc1I`: the composite z-score in [1] is 1.52; in assay [5], 2.53; in [7], 0.448; in assay [8], 0.176; in assay [9], 0.341; in assay [10] it was 0.0743. Also, the composite z-score in assay [11] stood at 0.504; in [12], 0.921; in assay [13], 0.197; in assay [15], 0.0738; in [16], 1.12; in assay [17], 0.353. The figures for the composite z-score in assay [18], in [19] and in assay [20] were 0.252, 0.208 and 0.197, respectively. Moreover, the z-score is 0.151 (inactive) in [2]; 0.168 (inactive) in assay [3]; 5.83 (inactive) in assay [4]; -0.525 (inactive) in assay [6]; 0.278 (inactive) in assay [14].
